Structures are written as SMILES. About 83,000 compounds went through this panel and 20% of them were active in at least one assay; those are over-represented in the sample as a whole.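 The endpoint reported here, percent growth, reads 100 for growth as untreated, 0 for no net growth and -100 for all cells dead.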 Unmarked numbers belong to inactive results. Active and inactive are the calls of the source. How the source made its calls: active means growth percent below 10; inactive means the rest.

The values that follow come from PubChem BioAssay (NCI).

Among the test systems are HCT-15 colon; HT29 colon; SNB-75 CNS; SNB-19 CNS; U251 CNS; PC-3 prostate; SK-MEL-5 melanoma; UACC-62 melanoma; LOX IMVI melanoma; SK-MEL-28 melanoma.
What all share (assay): NCI-60 one-dose screen, 48 h (100 = growth as untreated, 0 = no growth, -100 = all killed)
What all share (conditions): 10 µM unless noted

Consider `C[C@H]1c2ccccc2CN1CCCOc1cc2c(cc1OCC1CC1)C1(CCCC1)C(N)=N2`, for which the growth in the assay on HCT-15 colon was 2.62% (active); in the assay on HT29 colon it was 2.94% (active); in the assay with SNB-75 CNS it was 74.9%; in the assay on SNB-19 CNS, 83.9%; in the assay with U251 CNS, 48.7%; in the assay on PC-3 prostate, 44.6%. The growth in the assay on SK-MEL-5 melanoma is -84.6% (active); with UACC-62 melanoma, 57.4%; in the assay on LOX IMVI melanoma it was -70.2% (active); in the assay with SK-MEL-28 melanoma, -61% (active).
Take `COc1ccc(/C=N/NC(=O)Cn2nnc3ccccc32)cc1`: the growth in the assay with HCT-15 colon is 104%; in the assay on HT29 colon it was 105%; with SNB-75 CNS, 90.6%; in the assay with SNB-19 CNS it was 101%; in the assay with U251 CNS, 102%; with PC-3 prostate it was 95.9%. Moreover, the growth in the assay with SK-MEL-5 melanoma is 110%; with UACC-62 melanoma, 84.6%; in the assay with LOX IMVI melanoma it was 106%; in the assay with SK-MEL-28 melanoma, 102%.
As to `COC(=O)c1nc(-c2ccc(C)cc2)oc1N1CCOCC1`, the growth in the assay with HCT-15 colon is 84.8%; with HT29 colon, 86.8%; in the assay with SNB-75 CNS, 84.6%; in the assay with SNB-19 CNS, 94.9%; in the assay with U251 CNS it was 100%; with PC-3 prostate it was 110%. In addition, the growth in the assay with SK-MEL-5 melanoma is 103%; in the assay on UACC-62 melanoma, 88%; with LOX IMVI melanoma it was 107%; in the assay on SK-MEL-28 melanoma, 104%.
As for `O=CN1N=C(c2cccc(Nc3ccncc3)c2)CC1c1ccc2c(c1)OCO2` (stereo not given), the growth in the assay with HCT-15 colon is 95.7%; in the assay on HT29 colon, 69.8%; with SNB-75 CNS, 88.4%; in the assay on SNB-19 CNS it was 99.7%; in the assay with U251 CNS, 94.8%; in the assay on PC-3 prostate, 84.9%. The growth in the assay on SK-MEL-5 melanoma is 91.8%; with UACC-62 melanoma, 99.6%; with LOX IMVI melanoma, 95.3%; with SK-MEL-28 melanoma, 97.7%.
Consider `Cn1cc(-c2ccc3occ(-c4cccc(-c5ccncc5)c4)c3n2)cn1`, for which the growth with HCT-15 colon was 5.33% (active); in the assay on HT29 colon it was 7.76% (active); with SNB-75 CNS, -12.8% (active); with SNB-19 CNS, 29.4%; with U251 CNS, 25.4%; in the assay with PC-3 prostate, 19.6%. In addition, the growth in the assay with SK-MEL-5 melanoma was -46.4% (active); in the assay on UACC-62 melanoma it was -15.7% (active); in the assay with LOX IMVI melanoma it was 14.9%; in the assay with SK-MEL-28 melanoma, 30.6%.
Consider `Cc1ccc2c(c1)CC(O)CC1C(=O)N(CCO)CC(=O)N21` (stereo not given), for which the growth in the assay with HCT-15 colon is 106%; in the assay on HT29 colon, 96.1%; with SNB-75 CNS, 83%; in the assay with SNB-19 CNS, 102%; in the assay with U251 CNS, 95.4%; with PC-3 prostate, 96.8%. For the same compound, the growth in the assay with SK-MEL-5 melanoma was 104%; in the assay on UACC-62 melanoma, 97.3%; in the assay with LOX IMVI melanoma, 96.2%; in the assay with SK-MEL-28 melanoma it was 102%.
Turning to `Cc1[nH]c(C(=O)Nc2ccc(C(N)=O)cc2OC(C)C)c(Cl)c1Cl`, the growth with HCT-15 colon was 96.1%; in the assay on HT29 colon, 111%; in the assay with SNB-75 CNS, 93.3%; in the assay with SNB-19 CNS, 99%; with U251 CNS it was 98.2%; in the assay with PC-3 prostate, 99.3%. Also, the growth is 99.3% with SK-MEL-5 melanoma, 106% with UACC-62 melanoma, 96.1% in the assay with LOX IMVI melanoma and 106% with SK-MEL-28 melanoma.
With `CNC(=O)c1cc(Oc2ccc3nc(NC(=O)Nc4ccc(F)cc4F)sc3c2)ccn1`, the growth in the assay on HCT-15 colon is 84%; in the assay with HT29 colon, 58.8%; in the assay with SNB-75 CNS, 19.2%; in the assay on SNB-19 CNS, 71.1%; with U251 CNS, 37%; with PC-3 prostate, 65.9%. Further, the growth was 39% with SK-MEL-5 melanoma, 65.1% in the assay on UACC-62 melanoma, 52.1% in the assay on LOX IMVI melanoma and 52.1% in the assay on SK-MEL-28 melanoma.
As to `Cn1cc(-c2nc(-c3c[nH]c4c(Cl)nccc34)cs2)c2ccccc21`, the growth with HCT-15 colon was 98.6%; with HT29 colon, 83.5%; in the assay with SNB-75 CNS, 108%; with SNB-19 CNS, 94.5%; with U251 CNS it was 86.3%; in the assay on PC-3 prostate, 86.1%. In addition, the growth is 91.2% with SK-MEL-5 melanoma, 97.5% in the assay with UACC-62 melanoma, 102% with LOX IMVI melanoma and 108% with SK-MEL-28 melanoma.
Take `COc1ccc(/C=C/C(=O)c2ccc(-n3cc(CN4CCN(c5cc6c(cc5F)c(=O)c(C(=O)O)cn6C5CC5)CC4)nn3)cc2)cc1`: the growth is 80.6% in the assay on HCT-15 colon; 29.6% with HT29 colon; 58.3% with SNB-75 CNS; 67.7% in the assay on SNB-19 CNS; 41.4% in the assay on U251 CNS; 56.3% with PC-3 prostate. In addition, the growth with SK-MEL-5 melanoma is 69%; in the assay with UACC-62 melanoma, 53.9%; in the assay on LOX IMVI melanoma, 27.9%; in the assay with SK-MEL-28 melanoma, 79.7%.
With `CS(=O)(=O)c1ccc(/C(=N/NC(N)=S)c2ccc(F)cc2)cc1`, the growth is 98.4% in the assay on HCT-15 colon; 107% in the assay on HT29 colon; 93.1% in the assay with SNB-75 CNS; 99.9% in the assay with SNB-19 CNS; 107% in the assay with U251 CNS; 103% in the assay with PC-3 prostate. Further, the growth is 102% in the assay on SK-MEL-5 melanoma, 101% with UACC-62 melanoma, 101% in the assay on LOX IMVI melanoma and 114% with SK-MEL-28 melanoma.
Regarding `Cn1ncc(CC(=O)O)c1-n1nnc2cc(Cl)ccc2c1=O`, the growth is 107% with HCT-15 colon; 103% in the assay on HT29 colon; 81.1% with SNB-75 CNS; 96% with SNB-19 CNS; 103% in the assay with U251 CNS; 103% in the assay with PC-3 prostate. The growth is 110% with SK-MEL-5 melanoma, 94.8% in the assay on UACC-62 melanoma, 103% with LOX IMVI melanoma and 144% with SK-MEL-28 melanoma.
Consider `Cc1cc2c(c(C)n1)CN(C(=O)Nc1nc(-c3cncs3)ccc1N)C2`, for which the growth with HCT-15 colon is 102%; with HT29 colon, 91%; in the assay with SNB-75 CNS, 90.3%; with SNB-19 CNS it was 99.5%; in the assay on U251 CNS, 86.9%; in the assay on PC-3 prostate it was 104%. Besides, the growth in the assay on SK-MEL-5 melanoma was 105%; in the assay on UACC-62 melanoma it was 91.9%; in the assay with LOX IMVI melanoma, 111%; in the assay with SK-MEL-28 melanoma, 105%.
For the compound `O=C(Nc1ncc(Cc2ccccc2Cl)s1)c1ccc2c(c1)OCCO2`, the growth is 10.4% with HCT-15 colon; 6.05% (active) with HT29 colon; 3.37% (active) in the assay on SNB-75 CNS; 36% with SNB-19 CNS; 14.7% in the assay on U251 CNS; 23.4% in the assay with PC-3 prostate. The growth in the assay on SK-MEL-5 melanoma is -25.1% (active); in the assay with UACC-62 melanoma it was 27.9%; with LOX IMVI melanoma, 23.6%; in the assay with SK-MEL-28 melanoma, 76.3%.
For `CCOC(=O)C1=C(c2ccccc2)N=C2N(c3ccccc3)N=C(C(C)=O)N2C1c1ccc(Br)cc1` (stereo not given), the growth in the assay with HCT-15 colon was 92.2%; with HT29 colon, 85.1%; in the assay with SNB-75 CNS, 85.8%; in the assay on SNB-19 CNS it was 88.7%; with U251 CNS, 98%; with PC-3 prostate, 77.6%. The growth in the assay on SK-MEL-5 melanoma was 94%; with UACC-62 melanoma it was 72.4%; in the assay on LOX IMVI melanoma, 95.4%; with SK-MEL-28 melanoma, 99.9%.
Turning to `Cc1ccc(NC(=O)c2ccc(Nc3ncnc4c3cnn4-c3cccc(F)c3)cc2)cc1`, the growth in the assay with HCT-15 colon is 100%; in the assay with HT29 colon, 98.8%; in the assay on SNB-75 CNS it was 93.5%; in the assay on SNB-19 CNS it was 94.2%; in the assay on U251 CNS it was 102%; in the assay with PC-3 prostate it was 100%. Moreover, the growth in the assay on SK-MEL-5 melanoma was 99.8%; in the assay on UACC-62 melanoma, 90.7%; with LOX IMVI melanoma, 92.8%; in the assay on SK-MEL-28 melanoma it was 106%.
For `O=C1CCc2c(sc3[nH]c(=S)n(-c4cc(C(F)(F)F)cc(C(F)(F)F)c4)c(=O)c23)C1`, the growth with HCT-15 colon was -42.9% (active); in the assay on HT29 colon, 0.73% (active); in the assay with SNB-75 CNS, -8.04% (active); in the assay on SNB-19 CNS, 15.1%; with U251 CNS it was -22.4% (active); with PC-3 prostate, -38.4% (active). The growth in the assay on SK-MEL-5 melanoma was -88.9% (active); with UACC-62 melanoma, -12.9% (active); in the assay with LOX IMVI melanoma, 1.59% (active); with SK-MEL-28 melanoma, -16.8% (active).
Take `COC(=O)CCc1c(/C=C2\N=C(c3ccc[nH]3)C=C2OC)[nH]c(C)c1C(=O)OCc1ccccc1`: the growth in the assay with HCT-15 colon is -1.22% (active); in the assay on HT29 colon, 9.15% (active); with SNB-75 CNS it was -17.6% (active); in the assay on SNB-19 CNS, 39.3%; in the assay on U251 CNS it was 3.55% (active); with PC-3 prostate, 6.14% (active). Besides, the growth is -52.4% (active) in the assay on SK-MEL-5 melanoma, -29.2% (active) in the assay with UACC-62 melanoma, -52.7% (active) in the assay with LOX IMVI melanoma and 16.8% with SK-MEL-28 melanoma.
For `O=C1c2ccccc2C(=O)c2cc(Cn3c[n+](Cc4ccc5ccccc5c4)c4ccccc43)ccc21`, the growth is 89.8% with HCT-15 colon; 51.5% with HT29 colon; 42.3% in the assay on SNB-75 CNS; 45% in the assay on SNB-19 CNS; 57.1% with U251 CNS; 27.7% in the assay with PC-3 prostate. Also, the growth was 34.1% in the assay on SK-MEL-5 melanoma, 4.86% (active) in the assay on UACC-62 melanoma, 52% with LOX IMVI melanoma and 45.4% with SK-MEL-28 melanoma.
